Experimental data from ChEMBL document CHEMBL3988442, “University of Dundee, Small-Polar-MMV Screening Library” (2021).
The campaign covered roughly 69,000 compounds. About 950 (1.4%) showed an effect of 50% or more. What follows is part of a selection rich in strong results, with near analogues and random picks from the rest.

Test system: Mycobacterium tuberculosis
Assay: Cornell M. t heat shock assay; also: in the data most compounds retested in dose-response had high values
Type: functional, organism-based
Design: dose or concentration left out as unconfirmed

Row | SMILES | Percent Effect [%]
1 | CS(=O)(=O)Cc1ccccc1NCc1cc(Cl)ccc1Cl | -12.17
2 | Cc1nc(-c2cc(Cl)c3c(c2)CC(CN)O3)c[nH]1 (configuration not stated) | 42.51
3 | COCCN(CCOC)Cc1nc2c(cnn2C)c(=O)[nH]1 | -10.64
4 | CN(Cc1ncc(-c2ccccc2)o1)CC1CCCN1c1cccnn1 (configuration not stated) | 0.462
5 | CNc1cc(C)nc(-c2cc(NC3CCNCC3)nc3[nH]ccc23)n1 | -20.27
6 | O=C(NC1CC1)[C@H]1C[C@H]2OCC[C@H]2N(Cc2cccnc2)C1.O=C(O)C(F)(F)F.O=C(O)C(F)(F)F | 0.4638
7 | Cc1cc(=O)[nH]c(-n2nc(C)c(CCC(=O)Nc3nc(C)cs3)c2C)n1 | 95.61
8 | CC(C)N(C)Cc1cnc2n1CCN(Cc1ccco1)C2.O=C(O)C(F)(F)F.O=C(O)C(F)(F)F | -12.15
9 | O=c1cc(CN2CCCC2)nc2n1CCCN(CC1CCOCC1)C2 | -14.03
10 | CCCN(CC(=O)N1CCNCC1)C(=O)c1cccc(Cl)c1.O=C(O)C(F)(F)F | 0.5334
11 | O=C(COc1ccccc1)N1C[C@@H]2COC[C@]2(COc2cccnc2)C1.O=C(O)C(F)(F)F | 12.4
12 | O=C(NCCc1cccs1)[C@H]1CO[C@H]2CCN(CC3CC3)C[C@H]2C1.O=C(O)C(F)(F)F | 1.069
13 | CCOCC(=O)N1CCC(c2cc3ncccc3c(O)n2)CC1 | -9.964
14 | CN(Cc1noc(C2CC2)n1)C1CCN(CCc2cccs2)C1 (configuration not stated) | 12.6
15 | O=C(O)C(F)(F)F.c1cc(COC[C@H]2CCC[C@]23CNCCO3)ccn1 | 31.7
16 | Cc1ccc2c(c1)SCC(=O)N2CC(=O)N1CCCC1c1nccs1 (configuration not stated) | 34.79
17 | CC(C)NC(=O)C1(CC2CC(c3ccc(F)cc3)=NO2)CCNCC1.O=C(O)CC(O)(CC(=O)O)C(=O)O (configuration not stated) | -19.28
18 | CCOCC(=O)Nc1nccn1Cc1ccc(Br)cc1 | 106.8
19 | Cc1nc(CN2C(=O)CCC23CCN(Cc2cccn2C)CC3)cs1.O=C(O)C(F)(F)F.O=C(O)C(F)(F)F | -21.2
20 | CC(C)c1nc(N2CCC(N3CCCCCC3)CC2)c2cnn(C)c2n1 | 94.23
21 | CS(=O)(=O)Nc1cnn(Cc2cccc(Cl)c2)c1 | -3.827
22 | COc1cccc(CN2C[C@@H]3COC[C@]3(COCc3ccncc3)C2)c1.O=C(O)C(F)(F)F.O=C(O)C(F)(F)F | -3.091

Row | SMILES | Percent Effect [%]
23 | COc1ccc(CC(=O)N2CC[C@@H](OC)[C@@H]2Cc2cccnc2)cc1.O=C(O)C(F)(F)F | -4.792
24 | O=C(O)C(F)(F)F.O=C(O)C(F)(F)F.O=C(c1cscn1)N1CCC2(CN(Cc3ccncc3)C2)C1 | -52.86
25 | OCc1ccc(CN(CCCn2ccnc2)Cc2ccncc2)o1 | -4.525
26 | CCc1[nH]c2c(CNC(=O)C3CNC(=O)C3)cc(C)cc2c1C (configuration not stated) | 7.867
27 | COc1ccc(OCCNCc2c(C)nn(C)c2N(C)C)cc1.Cl | 36.3
28 | CC(NCCN1CCC(N(C)C)CC1)c1ccc(F)cc1N(C)C (configuration not stated) | -14.59
29 | O=C(NCCc1c[nH]c2ccc(F)cc12)C1(n2cnnn2)CCCCC1 | 102.2
30 | CC(=O)NCCNc1nc(-c2ccccn2)nc2c1c(C)nn2C | -12.81
31 | CCc1cc(C(=O)N2CCCC(Cc3ccc(NC)nn3)C2)on1 (configuration not stated) | -39.14
32 | COc1c(CNC2CCCOc3ccc(F)cc32)c(C(C)C)nn1C.Cl (configuration not stated) | -10.1
33 | Cc1cnn(CC(C)NCc2nc(-c3ccsc3)oc2C)c1 (configuration not stated) | 59.87
34 | OC1CCN(C2CCN(c3ccc(Cn4ccnc4)cn3)CC2)CC1 | 13.23
35 | COCCN1C[C@H]2CC[C@@H]1CN(Cc1ccc3ccccc3n1)C2 | 46.17
36 | O=c1[nH]c(-c2ccccn2)nc2c1CCN(S(=O)(=O)N1CCCC1)C2 | 87.3
37 | COCc1nc2cc(NCc3ccncc3)ccc2o1 | 47.84
38 | COc1cccc2sc(N3CCN(C(=O)c4cc(C)on4)CC3)nc12 | 101.6
39 | CCC(C)(C)NC(=O)c1ncn2c1CN(C)S(=O)(=O)c1ccccc1-2.O=C(O)C(F)(F)F | -13.28
40 | CS(=O)(=O)N1C[C@H]2C[C@H](C(=O)N3CCOCC3)[C@@H](C1)O2 | 9.276
41 | Cl.Cn1ccnc1C1(O)CCN(C(=O)Cc2ccccc2)CC1 | -18.55
42 | CC(C)(C)c1nnc(CNc2c(F)cccc2-n2cccn2)o1 | 0.6342
43 | COC1CN(C(=O)CC2CCCC2)CCC(=O)N(C)c2ccccc21 (configuration not stated) | 50.44
44 | Cc1cnc(CN(C)C2CCN(CC(=O)N(C)c3nccs3)C2)o1 (configuration not stated) | 15.65

Row | SMILES | Percent Effect [%]
45 | Cc1nn(C)c(Cl)c1CNCc1cccnc1N1CCN(C)CC1.Cl | -22.17
46 | COc1ccc(CN2C[C@H]3C[C@H](C(=O)Nc4cccnc4)[C@@H](C2)O3)cc1 | 4.187
47 | Cc1nn(C)cc1CN(Cc1ccccn1)Cc1ccccc1Cl | 53.11
48 | COc1ccc(C(C)N(C)Cc2c(C3CC3)[nH]c3ncccc23)cc1.Cl (configuration not stated) | -15.93
49 | Cn1c(CCN2CCN(CCc3ccccc3)CC2)nc2ccccc21 | 5.82
50 | C=Cc1ccc(CN2CCCC3(CNC(=O)c4ccccc4O3)C2)cc1 (configuration not stated) | -6.668
51 | Cc1cc(C)n(CC2CCCN2CCS(=O)(=O)c2ccccc2)n1 (configuration not stated) | 25.73
52 | FC(F)(F)c1ccc(-c2noc3c2CN(CC2CCCO2)CC3)cc1 (configuration not stated) | 46.47
53 | CN1CCN(C2COC3(CCN(Cc4ccc(F)cc4)CC3)C2)CC1.O=C(O)C(F)(F)F.O=C(O)C(F)(F)F.O=C(O)C(F)(F)F (configuration not stated) | -9.014
54 | O=C(O)C(F)(F)F.O=C(O)C(F)(F)F.O=C(O)C(F)(F)F.c1ccc(CN2CCC3(CC2)CCN(Cc2cccs2)C3)nc1 | -44.21
55 | CCn1ncc2c1CN(C(=O)c1cscn1)CC2COC.O=C(O)C(F)(F)F (configuration not stated) | 5.615
56 | Cn1cc(CN2CCCC23CCN(Cc2nccn2C)CC3)cn1.O=C(O)C(F)(F)F.O=C(O)C(F)(F)F | -17.58
57 | CSCCC1c2nc[nH]c2CCN1Cc1ccccc1C#N (configuration not stated) | 12.31
58 | O=C(Nc1ccccc1)c1ccc2c(c1)C1(CCCCC1)CN2.O=C(O)C(F)(F)F | 67.01
59 | CCn1ccnc1CN1CCCC1c1noc(C2CC2)n1 (configuration not stated) | -4.423
60 | CC(=O)N1CCCC1c1nnn2cc(Nc3ccccc3)ccc12.O=C(O)C(F)(F)F (configuration not stated) | 86.99
61 | CCCN1C[C@H]2CC[C@@H]1CN(Cc1ccc(Cn3cccn3)cc1)C2 | 25.45
62 | CS(=O)(=O)Cc1ccc(Cl)cc1NCc1cccc(F)c1F | 57.79
63 | O=C(NC1CC1)C1=CC2(CCN(CC3CC3)CC2)c2ccccc21.O=C(O)C(F)(F)F | -12.48
64 | Cc1ccnc(NC(=O)C2(n3cnnn3)CCCCC2)c1 | -14.84
65 | Cc1nc(N)ncc1C(=O)N1CCCC(CCc2ccc(F)cc2)C1 (configuration not stated) | -19.18
66 | Cc1nc2c(Nc3cccc(C#N)c3)nc(N)nc2n1C | 102.2

Row | SMILES | Percent Effect [%]
67 | CN(CC1CCCO1)c1nc(-c2cccnc2)nc2c1CCNCC2 (configuration not stated) | -30.46
68 | CCCn1ncc(-c2ccnc(N[C@@H]3C[C@@H]4CC[C@H]3C4)n2)c1C | 50.09
69 | CC(=O)N1CCC2(CC1)CNc1c(F)cccc12.Cl | 12.35
70 | CNC(=O)NC(=O)CN1CCN(CC2CC2)c2ccccc21 | 34.37
71 | CC1N(C)C(=O)COC12CCN(Cc1nccs1)CC2.O=C(O)C(F)(F)F (configuration not stated) | 2.077
72 | CCc1c(C(=O)N2C[C@H]3CC[C@@H]2CN(c2cnccn2)C3)csc1C | -16.87
73 | COc1ccc(CNC(Cc2cccs2)c2nc(C)c(C)s2)cc1OC.Cl (configuration not stated) | -4.28
74 | Cc1nc[nH]c1CN1C[C@@H]2CC[C@H](C1)N(C(=O)CCn1cncn1)C2 | 2.899
75 | O=c1[nH]nc(CNCc2ccc(OC34CCCN(CC3)C4)cc2)[nH]1 (configuration not stated) | -6.374
76 | Cc1cnn(CC2CCCN2Cc2nccn2C)c1 (configuration not stated) | 15.87
77 | O=C(O)C(F)(F)F.O=S(=O)(C1CC1)N1C[C@@H]2COC[C@]2(COc2ccccn2)C1 | -12.78
78 | Cc1cc(=O)[nH]c(-n2nc(-c3cccs3)cc2N)n1 | 94.15
79 | Cn1ccnc1-c1ccc(NC[C@H]2CCc3ccccc3O2)nn1 | 50.1
80 | CN(Cc1cncnc1)[C@H]1CN(C(=O)c2ccco2)[C@@H]2CCCO[C@@H]21 | -2.729
81 | CCc1cn[nH]c1C1CCN(c2cc(C)c3cc(OC)ccc3n2)CC1 | 2.652
82 | CN1CCN(C(=O)c2ccc3c(c2)nc(N2CCOCC2)n3C)CC1=O | 2.08
83 | CC(C)NC(=O)N1CCC2(CCC(=O)N2CCN2CCCC2)CC1.O=C(O)C(F)(F)F | -7.519
84 | CCc1nc(CN2CCCN(Cc3noc(C4CC4)n3)CC2)cs1 | 67.89
85 | O=C(O)C(F)(F)F.O=C(O)C(F)(F)F.c1ccc(N2CCC3(COCCN(c4ncccn4)C3)C2)nc1 (configuration not stated) | 3.163
86 | Cc1cc(C)n(-c2cncc(NCCC(=O)NC(C)C)n2)n1 | -1.343
87 | Cl.c1cnc2c(c1)cc([C@@H]1CCCO1)n2CCN1CCCCC1 | -17.62
